# Bioassay records from PubChem BioAssay.
# RE007 growth inh = less growth of the S. pombe RE007 Vpr strain | S. pombe RE007 Vpr strain, BacTiter-Glo ATP luminescence, 24 h | Potency, µM (highest dose often 92.2 µM), most hits filed as inhibitors | hit rate 0.21% among 360,000 | AID 651644; active means well fitted falling curve with a large enough effect; inconclusive means small, poorly fitted or top-dose-only effect; inactive means no such curve, though single readings can be large or run the other way; further: nearly all actives have a fitted effect of over 50% in size
#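 Fission yeast RE007 carrying one integrated HIV-1 vpr copy, seeded at OD 0.01 in PMG+AL medium with 23 nL pinned compound. Grown 24 h at 30 degrees; viability read by BacTiter-Glo luminescence after 5 min.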
# AmpC no deterg = AmpC beta-lactamase inhibition without detergent. hit rate 0.52% among 330,000. AmpC nitrocefin hydrolysis, absorbance 480 nm, 0.0001% Triton. Potency, µM (top dose mostly 57.1 µM), actives largely listed as inhibitors. AID 485341; further: nearly all actives have a fitted effect of over 20% in size
# Target sequence (P00811 whole entry, looked up): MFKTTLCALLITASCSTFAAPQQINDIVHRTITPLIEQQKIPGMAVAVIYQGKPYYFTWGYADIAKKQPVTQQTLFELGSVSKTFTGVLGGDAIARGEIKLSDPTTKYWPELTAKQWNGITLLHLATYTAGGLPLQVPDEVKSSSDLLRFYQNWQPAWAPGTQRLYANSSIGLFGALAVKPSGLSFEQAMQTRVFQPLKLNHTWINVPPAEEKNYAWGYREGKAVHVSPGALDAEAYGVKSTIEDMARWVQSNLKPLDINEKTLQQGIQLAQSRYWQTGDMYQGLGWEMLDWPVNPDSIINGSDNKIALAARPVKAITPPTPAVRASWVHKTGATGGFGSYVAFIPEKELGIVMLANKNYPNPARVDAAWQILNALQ
#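 AmpC (5.3 nM in the dispensed reagent) in 20 mM phosphate pH 7.0 with 0.01% (detergent screen) or 0.0001% Triton X-100 was preincubated with compounds for 15 min at room temperature. Nitrocefin was then added from an 800 uM solution, and hydrolysis was followed at 480 nm.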
# AMA1-RON2 inh = disrupts binding of P. falciparum AMA1 to RON2. hit rate 0.2% among 360,000. AID 720542. Potency, µM (highest dose often 58.2 µM), hits mostly inhibitors. AlphaScreen AMA1-biotinylated RON2 peptide binding; further: nearly all actives have a fitted effect of over 45% in size
#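 AMA1 (3D7) with his tag at 25 nM final met compounds first, then biotinylated RON2 peptide at 25 nM; detection used donor plus acceptor beads, 10 µg/mL apiece, read by AlphaScreen after 30 min at room temperature.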
# Sm TGR inh = blocks Schistosoma mansoni thioredoxin glutathione reductase. purified TGR, DTNB reduction, TNB absorbance 405 nm. Potency, µM (titrated, usually from 114 µM), usual class: inhibitors. hit rate 3% among 360,000; further: nearly all actives have a fitted effect of over 60% in size
#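 TGR 20 nM + NADPH 100 uM (dispensed conc.), cpd preinc 15 min RT; start with NADPH (500 uM addition) then DTNB (15 mM addition). Kinetic TNB absorbance, 405 nm filter. Four-parameter Hill fit across titration.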
# AmpC detergent = inhibitors of E. coli AmpC beta-lactamase with detergent | P00811 | AmpC hydrolysis of nitrocefin, absorbance 480 nm, 0.01% Triton | Potency, µM (titrated, usually from 114 µM), hits mostly inhibitors | hit rate 0.041% among 370,000 | AID 485294; further: nearly all actives have a fitted effect of over 25% in size
#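 AmpC (5.3 nM in the dispensed reagent) in 20 mM phosphate pH 7.0 with 0.01% (detergent screen) or 0.0001% Triton X-100 was preincubated with compounds for 15 min at room temperature. Nitrocefin was then added from an 800 uM solution, and hydrolysis was followed at 480 nm.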
# A number is an active result; – = inactive; ? = inconclusive; · = not tested or not shown; ! = a repeat was not active; [ ] = remark or other dose. Shown are actives, neighbours in structure and some others; about 3.2% of the full set was active somewhere. Unless noted, the call rests on the fitted dose curve; in most records, active means well fitted curve in the direction sought with a large enough effect; inconclusive means small, poorly fitted or top-dose-only effect, or another doubt; inactive means no such curve, though single readings can be large; an effect the other way counts as inactive or inconclusive.
SMILES,RE007 growth inh,AmpC no deterg,AMA1-RON2 inh,Sm TGR inh,AmpC detergent
CCOC(=O)CNC(=O)/C=C/c1ccc2c(c1)OCO2,–,–[11.4 µM],–,–,?
CCC(=NCCN1CCOCC1)c1c(O)n(-c2ccccc2C)c(=O)[nH]c1=O,–,–,–,28µM,–
CCOC(=O)c1sc(NC(=O)c2cc(-c3ccc(C)cc3)nc3ccccc23)c(C#N)c1C,–,–,–,–,–
CCCCOc1ccc(Nc2cc(Cl)ccc2C(=O)O)cn1,28.2µM,–,–,–,–
O=C(OCC1CCCO1)c1ccc2c(c1)N(Cc1c(F)cccc1Cl)C(=O)c1ccccc1S2(=O)=O (stereo unspecified),·,·,·,–,–
CCCCOC(=O)c1ccc(NC(=O)c2cc(-c3ccccc3)on2)cc1,·,·,·,–,–
O=C(O)c1ccc(NC2CC(=O)N(Cc3ccccc3)C2=O)cc1 (stereo unspecified),–,–,–,28µM,–
Cc1ccc(/C=C/c2onc(C)c2S(=O)(=O)N2CCC(C(=O)Nc3ccc(C)c(N(C)C)c3)CC2)cc1,·,·,·,–,–
Cc1cc2cc(CNC(=O)c3ccc(Br)o3)ccc2n1C,–,–,–,14µM,–
Cc1ccc(NC(=O)CN(C)Cc2c(O)ccc3ccccc23)cc1,?,–,–,0.32µM,–
Cc1ccc(C(=O)Nc2cccc(C(=O)OCc3cc(=O)n4nc(C5CC5)sc4n3)c2)cc1,·,·,·,–,–
O=C(OCc1nnc(-c2ccccc2)o1)c1ccc(Cl)cc1,–,–,–,·,–
Cc1ccc(NC(=O)CSc2nnc(-c3ccco3)o2)cc1,–,–,–,79µM,?
Cc1cc(C)c2nc(N(Cc3cccnc3)C(=O)CCS(=O)(=O)c3ccccc3)sc2c1,·,·,·,–,–
NC(=O)C1CCCN(C(=O)c2ccc(Cl)cc2)C1 (stereo unspecified),–,–,–,–,–
O=C(Nc1ccc(F)c(Cl)c1)c1cc(S(=O)(=O)N2CCCc3ccccc32)ccc1F,·,·,·,–,–
COc1cccc(-c2nc(-c3ccccc3)c(-c3ccccc3)[nH]2)c1OCC(=O)O,–,–,–,–,?
Cc1ccc(C)c(OCCn2c(-c3ccc(Cl)cc3)nc3ccccc3c2=O)c1C,·,·,·,–,–
CC1(C)Cc2c(C#N)c(NCc3ccco3)nc(-c3ccco3)c2CO1,–,–,–,7.9µM,–
COc1cccc(NC2c3ccccc3C(=O)N2Cc2ccco2)c1 (stereo unspecified),–,–,–,40µM,–
CC(=O)Nc1ccc(S(=O)(=O)N(C)CC(=O)OCC(=O)N2CCCCCC2)cc1,–,–,–,–,?
Cc1ccc2cccc(NC(=O)C(C)Oc3ccc(Cl)cc3Cl)c2n1 (stereo unspecified),·,·,·,–,–
CCCCn1c(C)c(C(=O)OCC)c2c(CN3CCCC3)c(O)ccc21,–,–,–,–,–
CCNC(=S)N/N=C/c1sccc1C,·,–,·,–,–
O=C(Nc1ccc2oc(-c3cccnc3)nc2c1)c1cccnc1,–,–,–,–,–
SMILES,RE007 growth inh,AmpC no deterg,AMA1-RON2 inh,Sm TGR inh,AmpC detergent
COc1ccc(-n2c(O)c(/C=N/NS(=O)(=O)c3ccc(C)c([N+](=O)[O-])c3)c3ccccc3c2=O)cc1OC,–,–,–,10µM,–
CCc1ccc(NCc2cc3ccc(OC)cc3n(CC(=O)Nc3ccccc3C)c2=O)cc1,·,·,·,–,–
CC(C)CCNc1nc(-c2ccco2)c2c(c1C#N)CCCC2,–,–,–,40µM,–
O=C1C=CC(=O)N1c1ccc2c(c1)C(NC(=O)C(F)(F)F)c1ccccc1-2 (stereo unspecified),39.8µM,·,–,·,·
COc1cccc(OCc2cc(C3Nc4ccccc4C(=O)N3Cc3ccco3)ccc2OC)c1 (stereo unspecified),–,–,–,18µM,–
CCOc1ccc(CCNC(=O)c2ccc(CS(=O)Cc3ccc(Cl)cc3)o2)cc1 (stereo unspecified),–,–,–,28µM!,–
COc1ccc(C(=O)N2c3nc(-c4ccco4)nn3C3(CCCCC3)[C@@H]3CCCC[C@@H]32)cc1OC,·,·,·,11µM,–
O=C(/C=C/c1ccco1)NCCCN1CCOCC1,–,–,–,11µM,–
